High-throughput results (PubChem BioAssay)
Rows were chosen to be rich in hits. Some 9.5% of all compounds tested hit in one or more screens of this group.
Pf growth 96h = P. falciparum growth inhibition at 96 hours; Potency, µM (series often up to 28.7 µM), actives largely listed as inhibitors; P. falciparum luciferase reporter growth, 96 h; 320,000 tested, 6.9% active; active means well fitted inhibition curve with a large enough effect; inconclusive means small, poorly fitted or top-dose-only effect, or another doubt; inactive means no such curve, though single readings can be large or run the other way
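P. falciparum expressing integrated firefly luciferase, in erythrocytes at 2% hematocrit, 0.05% parasitemia, incubated with compounds 96 h at 37 C, 5% CO2. Growth inhibition read as loss of luminescence; two-generation exposure targets delayed-death apicoplast inhibitors.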
SARS PLpro yeast = blocks SARS-CoV papain-like protease in a yeast assay. S. cerevisiae expressing SARS-CoV PLpro, growth rescue. Potency, µM (top dose mostly 32.9 µM), most hits filed as activators. 330,000 tested, 0.19% active. AID 485353; further: nearly all actives have a fitted effect of over 55% in size
RE007 growth inh = less growth of the S. pombe RE007 Vpr strain | S. pombe RE007 Vpr strain, BacTiter-Glo ATP luminescence, 24 h | Potency, µM (titrated, usually from 92.2 µM), usual class: inhibitors | 360,000 tested, 0.21% active; active means well fitted falling curve with a large enough effect; inconclusive means small, poorly fitted or top-dose-only effect; inactive means no such curve, though single readings can be large or run the other way; further: nearly all actives have a fitted effect of over 50% in size
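Fission yeast RE007 carrying one integrated HIV-1 vpr copy, seeded at OD 0.01 in PMG+AL medium with 23 nL pinned compound. Grown 24 h at 30 degrees; viability read by BacTiter-Glo luminescence after 5 min.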
Pf growth 48h = P. falciparum growth inhibition at 48 hours (one generation) | P. falciparum luciferase growth in erythrocytes, 48 h | Potency, µM (series often up to 28.7 µM), most hits filed as inhibitors | 310,000 tested, 5.9% active | AID 504832; active means well fitted inhibition curve with a large enough effect; inconclusive means small, poorly fitted or top-dose-only effect, or another doubt; inactive means no such curve, though single readings can be large or run the other way
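Here the parasites carry a stable luciferase gene and grow inside erythrocytes in Albumax-based RPMI medium with compound for one erythrocytic cycle. Activity is scored as loss of luminescent signal.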
NS1 inh = blocks influenza NS1 protein function; Potency, µM (doses to about 46.1 µM); 270,000 tested, 0.4% active; AID 2326; further: actives are rising curves; nearly all actives have a fitted effect of over 50% in size
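Read-out: OD600 growth recovery of NS1-expressing budding yeast. Cells grown overnight at 30C in -URA glucose medium, washed, resuspended and diluted 1:100 in 2% galactose assay medium, pH 6.0. Same strain lacking NS1 served as positive control.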
Of the large screens only hits and unclear results are named; the others gave an inactive call. Unless noted, the call rests on the fitted dose curve.

Cc1cccc(N2C(=O)CC(=O)NC2=O)c1	none
CN1CCN(c2ccc(S(C)(=O)=O)cc2[N+](=O)[O-])CC1	Pf growth 96h 11.7µM
CC(C)CNc1nc2ncnc(N)c2[nH]1	none (no result: Pf growth 96h, SARS PLpro yeast, RE007 growth inh, Pf growth 48h)
CCOP(=O)(OCC)C(NC(=O)Nc1ccc(C)c(Cl)c1)c1ccccc1 (stereo not drawn)	Pf growth 96h 14.7µM, Pf growth 48h inconclusive
CCCCCCN1CCN(C2CN(Cc3ccc([N+](=O)[O-])cc3)S(=O)(=O)C2)CC1 (stereo not drawn)	none (no result: Pf growth 96h, SARS PLpro yeast, Pf growth 48h, NS1 inh)
NC1=NC[C@@H](Cc2ccc(O)cc2)N1CCc1cccc2ccccc12	Pf growth 96h 1.9µM, Pf growth 48h 5.9µM
CN1CCN(c2ccc([N+](=O)[O-])c3no[n+]([O-])c23)CC1	Pf growth 96h inconclusive, RE007 growth inh 31.6µM, Pf growth 48h inconclusive
CN1CCN(c2ccc(S(=O)(=O)C(F)(F)F)cc2[N+](=O)[O-])CC1	Pf growth 96h inconclusive
COc1ccc(NS(=O)(=O)c2ccc(O)c(NC(=O)c3ccc(S(=O)(=O)N4CCCCCC4)cc3)c2)cc1	none
CCN(CC)S(=O)(=O)c1ccc(N2CCOCC2)c(NS(=O)(=O)c2ccc(OC)cc2)c1	Pf growth 96h inconclusive
CCN1CCN(c2ncc(C(=O)N3CCCc4ccccc43)c3ccccc23)CC1	Pf growth 96h 12µM, Pf growth 48h inconclusive
CC(=O)Nc1c(C(=O)c2ccc(F)cc2)oc2ccccc12	none
COCCN(Cc1ccccc1)C(=O)C1CCN(C(=O)Nc2ccccc2)CC1	none (no result: Pf growth 96h, Pf growth 48h, NS1 inh)
Cc1ccc(C(=O)c2oc3ccccc3c2NC(=O)c2cc(-c3cc(C)ccc3O)n[nH]2)cc1	Pf growth 96h 0.33µM, Pf growth 48h 0.33µM
O=C1NCCN(Cc2cccc(Oc3ccccc3)c2)C1CC(=O)N1CCCO1 (stereo not drawn)	Pf growth 96h 5.2µM
NCCCC[C@H]1CN=C(N)N1CCc1cccc2ccccc12	none (no result: Pf growth 96h, SARS PLpro yeast, Pf growth 48h, NS1 inh)
COC/C=C/C1=CC2=CC(=O)C(C)(OC(=O)c3cnc4ccccc4n3)C(=O)C2=CN1CCN1CCOCC1 (stereo not drawn)	Pf growth 96h 9.28µM, Pf growth 48h inconclusive
COc1ccc(/C(=N/O)C(C)(C)NO)cc1	Pf growth 96h 8.28µM (no result: Pf growth 48h)
CCCN1CCCC2Cc3nc(N)ncc3CC21 (stereo not drawn)	Pf growth 96h 12µM (no result: SARS PLpro yeast, RE007 growth inh, NS1 inh)
CC(C)CCOP(=O)(c1ccc(N(C)C)cc1)C(O)c1ccc(N(C)C)cc1 (stereo not drawn)	Pf growth 96h inconclusive, Pf growth 48h inconclusive
CN1CCN(CC(=O)N2c3ccccc3C(C)(c3ccccc3)CC2(C)C)CC1 (stereo not drawn)	Pf growth 96h 10.4µM, Pf growth 48h inconclusive
COc1ccc(-c2oc3ccc(-c4cc(OC)c(OC)c(OC)c4)cc3c2-c2ccc(OC)cc2)cc1	none (no result: Pf growth 96h, SARS PLpro yeast, Pf growth 48h, NS1 inh)
O=C(OCC(=O)N1CCCC1=O)c1nc(Cl)c(Cl)c(Cl)c1Cl	none
C(#Cc1ccccc1)C[N+]1(CC#Cc2cccc3ccccc23)CCCC1	Pf growth 96h inconclusive, Pf growth 48h 2.6µM
O=S(=O)(O)c1cc(O)c2c(O)c(N=Nc3cc(Cl)ccc3O)c(S(=O)(=O)O)cc2c1	RE007 growth inh inconclusive
COc1ccc(C(=O)Cn2cc([N+](=O)[O-])nc2C)cc1	none
O=C(c1cccc(S(=O)(=O)N2CCc3ccccc32)c1)N1CCN(c2ccccc2)CC1	Pf growth 96h 10.4µM, Pf growth 48h inconclusive (no result: NS1 inh)
Cc1cc(=O)n2nc(N3CCCC(C(=O)NCCCN4C(C)CCCC4C)C3)sc2n1 (stereo not drawn)	none (no result: Pf growth 96h, SARS PLpro yeast, Pf growth 48h, NS1 inh)
O=C1C=CC(=O)N1c1ccc2ccccc2c1	RE007 growth inh 2.24µM (no result: Pf growth 96h, SARS PLpro yeast, Pf growth 48h, NS1 inh)
COc1ccc(NS(=O)(=O)c2cccc(NC(=O)C3=NN(c4ccccc4)C(=O)CC3)c2)cc1	Pf growth 96h 7.38µM, Pf growth 48h inconclusive
COc1ccc(NS(=O)(=O)c2ccc(N3CCOCC3)c(NC(=O)c3ccccc3Cl)c2)cc1	Pf growth 48h 10.4µM
CCC(NS(=O)(=O)c1ccc2c(c1)Cc1cc(S(=O)(=O)NC(CC)C(=O)O)ccc1-2)C(=O)O (stereo not drawn)	none
Cc1cc(C(=O)N2CCc3ccccc32)c2cc(F)ccc2n1	none
CCOC(=O)CC1(CC(=O)OCC)NC(=O)c2c(C)sc(C(=O)OCC)c2N1	Pf growth 96h 3.7µM
O=C(CC1C(=O)NCCN1Cc1cccc(Oc2ccccc2)c1)NCc1cccnc1 (stereo not drawn)	Pf growth 96h inconclusive
CC(C)CCOP(=O)(c1ccc(N(C)C)cc1)C(O)c1ccccc1F (stereo not drawn)	Pf growth 96h inconclusive, Pf growth 48h 2.9µM
C#CC[N+]1(CC#Cc2ccc(C#CC[N+]3(CC#C)CCOCC3)cc2)CCOCC1	Pf growth 96h inconclusive
CN(C)c1ccc(P(=O)(OCc2ccccc2)C(O)c2ccccc2)cc1 (stereo not drawn)	Pf growth 96h 2.3µM, Pf growth 48h 10µM
CC(C)[C@H](NC(=O)N1CC(=O)Nc2ccccc21)C(=O)N1CCC[C@H]1C(=O)O	none
COCC1CCN(C(=O)CC2C(=O)NCCN2Cc2cccc(Oc3ccccc3)c2)CC1 (stereo not drawn)	Pf growth 48h 15µM
CC(C(=O)NC1CCCCC1)N1CCN(S(=O)(=O)c2cccs2)CC1 (stereo not drawn)	none (no result: NS1 inh)
COc1ccccc1N1CCN(C(=O)c2ccc3c(c2)CCN3S(=O)(=O)c2ccccc2)CC1	Pf growth 96h inconclusive, Pf growth 48h 8.28µM
C#C[C@]1(O)CC[C@H]2[C@@H]3CCC4=Cc5nc6nc7ccccc7n6cc5C[C@]4(C)[C@H]3CC[C@@]21C	Pf growth 96h 5.22µM, Pf growth 48h 3.7µM (no result: SARS PLpro yeast, NS1 inh)
O=C(Nc1ccccc1F)N1CCc2ccccc2C1	Pf growth 96h inconclusive
COC(=O)c1ccc(COC(=O)CNC(=O)c2ccc(C)s2)cc1	none (no result: NS1 inh)
CCN(CC)S(=O)(=O)c1ccc(N2CCOCC2)c(NS(=O)(=O)c2ccc(C)cc2)c1	Pf growth 96h 5.86µM, Pf growth 48h inconclusive
CC(=O)NS(=O)(=O)c1ccc(NC(=O)C(C)NS(=O)(=O)/C=C/c2ccccc2)cc1 (stereo not drawn)	none (no result: Pf growth 96h, Pf growth 48h, NS1 inh)
Cn1nnnc1SCC(=O)NC(=O)c1cccc([N+](=O)[O-])c1	none
O=C(Nc1cc(S(=O)(=O)Nc2ccc(Cl)cc2)ccc1N1CCCCC1)c1ccc(F)cc1Cl	Pf growth 96h 6.57µM, Pf growth 48h inconclusive
CC(=O)N1c2ccccc2C(C)(c2ccccc2)CC1(C)C (stereo not drawn)	Pf growth 48h 9.28µM (no result: Pf growth 96h)
CCN(CC)S(=O)(=O)c1ccc(N2CCOCC2)c(NS(=O)(=O)c2ccc(C)c(C)c2)c1	Pf growth 96h 4.15µM, Pf growth 48h 7.38µM
O=C(c1ccc2c(c1)OCO2)N1CCN(S(=O)(=O)c2ccc(Cl)cc2)CC1	Pf growth 48h inconclusive
CN(C)CCN(Cc1ccccc1)C(=O)c1[nH]c(C(F)(F)F)nc1-c1ccccc1	none (no result: Pf growth 96h, SARS PLpro yeast, Pf growth 48h, NS1 inh)
CC(C(=O)Nc1cc([N+](=O)[O-])ccc1Cl)N1CCN(c2ccc(O)cc2)CC1 (stereo not drawn)	Pf growth 96h 13µM, SARS PLpro yeast inconclusive
